In the supplement of paper PMC11732987, “Enantioselective OTUD7B fragment discovery through chemoproteomics screening and high-throughput optimisation” (Communications Chemistry, 2025):

Assays:
Test in all cases: log2 ratio of Biotin-Ahx-Ub-VS probe labelling (fragment/DMSO); higher = less target engagement (more negative = stronger competition), active = hit call of the paper (q ≤ 0.05, log2 ratio ≤ -1)
Conditions in all cases: compound concentration: 200 uM; treatment time: 3 h
ALG13 = target: T1, ALG13 (UniProt Q9NP73)
T1 sequence (whole entry): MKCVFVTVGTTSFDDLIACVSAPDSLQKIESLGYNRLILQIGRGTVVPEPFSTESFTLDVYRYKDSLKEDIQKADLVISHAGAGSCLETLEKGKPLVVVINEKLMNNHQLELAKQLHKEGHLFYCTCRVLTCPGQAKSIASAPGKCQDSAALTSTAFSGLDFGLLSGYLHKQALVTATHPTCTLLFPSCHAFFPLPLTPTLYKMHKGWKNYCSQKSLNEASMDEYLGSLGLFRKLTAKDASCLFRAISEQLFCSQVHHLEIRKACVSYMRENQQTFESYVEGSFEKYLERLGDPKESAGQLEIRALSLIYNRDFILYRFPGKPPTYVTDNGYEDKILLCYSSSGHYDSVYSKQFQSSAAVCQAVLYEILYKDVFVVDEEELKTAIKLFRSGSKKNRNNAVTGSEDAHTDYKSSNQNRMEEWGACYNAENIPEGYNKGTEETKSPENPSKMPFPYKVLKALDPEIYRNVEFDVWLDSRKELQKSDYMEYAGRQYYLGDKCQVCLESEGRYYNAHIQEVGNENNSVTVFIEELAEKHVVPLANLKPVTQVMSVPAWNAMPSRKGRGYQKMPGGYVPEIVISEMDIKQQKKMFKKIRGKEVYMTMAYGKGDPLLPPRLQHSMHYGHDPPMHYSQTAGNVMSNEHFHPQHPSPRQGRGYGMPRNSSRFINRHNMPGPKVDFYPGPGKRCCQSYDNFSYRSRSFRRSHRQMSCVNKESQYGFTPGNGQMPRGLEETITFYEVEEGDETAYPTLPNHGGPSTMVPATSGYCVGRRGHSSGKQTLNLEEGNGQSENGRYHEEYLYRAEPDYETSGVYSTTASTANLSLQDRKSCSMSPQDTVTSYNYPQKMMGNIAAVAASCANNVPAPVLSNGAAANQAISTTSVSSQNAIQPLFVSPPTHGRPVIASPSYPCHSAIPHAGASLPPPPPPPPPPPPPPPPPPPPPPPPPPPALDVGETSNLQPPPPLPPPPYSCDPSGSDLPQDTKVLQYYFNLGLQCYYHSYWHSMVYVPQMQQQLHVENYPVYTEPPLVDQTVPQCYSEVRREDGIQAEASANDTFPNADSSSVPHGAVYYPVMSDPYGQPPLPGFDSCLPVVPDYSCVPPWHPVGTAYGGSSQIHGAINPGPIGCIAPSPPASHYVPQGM
Method in brief: (§1)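 Using Biotin-Ahx-Ub-VS at 0.5 µM final for 1 h, DUBs were labelled in HEK293T lysate (495 µg per sample) that had first been treated in triplicate with fragment at 200 µM or vehicle for 3 h. NeutrAvidin enrichment, LysC and trypsin digestion and diaPASEF LC-MS/MS followed. Spectronaut label-free quantities were global-median-normalised. Values are average log2 fragment/vehicle ratios by unpaired t-test, using proteins with ≥2 unique peptides.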

ATXN3 = ATXN3 (UniProt P54252)
Method in brief: as §1

BAP1 = target: T2, BAP1 (UniProt Q92560)
T2 sequence (whole entry): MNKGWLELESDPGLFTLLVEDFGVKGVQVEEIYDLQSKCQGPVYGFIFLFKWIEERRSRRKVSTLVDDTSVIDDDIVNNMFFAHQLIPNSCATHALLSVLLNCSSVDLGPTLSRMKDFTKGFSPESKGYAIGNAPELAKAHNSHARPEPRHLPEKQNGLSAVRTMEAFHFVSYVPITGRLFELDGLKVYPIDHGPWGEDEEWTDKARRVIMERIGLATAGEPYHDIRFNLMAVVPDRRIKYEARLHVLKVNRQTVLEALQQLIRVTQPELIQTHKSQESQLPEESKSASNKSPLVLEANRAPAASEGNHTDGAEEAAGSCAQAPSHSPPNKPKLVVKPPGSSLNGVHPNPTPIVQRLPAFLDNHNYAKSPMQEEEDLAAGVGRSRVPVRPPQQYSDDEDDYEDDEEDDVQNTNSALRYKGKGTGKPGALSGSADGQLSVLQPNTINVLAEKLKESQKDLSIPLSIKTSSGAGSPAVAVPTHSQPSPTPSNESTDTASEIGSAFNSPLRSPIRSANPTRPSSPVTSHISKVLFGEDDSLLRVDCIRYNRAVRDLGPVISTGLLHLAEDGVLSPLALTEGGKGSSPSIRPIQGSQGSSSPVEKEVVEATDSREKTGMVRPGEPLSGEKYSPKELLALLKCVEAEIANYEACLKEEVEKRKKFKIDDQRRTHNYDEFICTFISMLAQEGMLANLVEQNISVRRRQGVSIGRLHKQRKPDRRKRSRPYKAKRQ
Method in brief: as §1

EIF3F = EIF3F (UniProt O00303)
Method in brief: as §1

EIF3H = EIF3H (UniProt O15372)
Method in brief: as §1

FAM105A = target: T3, FAM105A (UniProt Q9NUU6)
T3 sequence (whole entry): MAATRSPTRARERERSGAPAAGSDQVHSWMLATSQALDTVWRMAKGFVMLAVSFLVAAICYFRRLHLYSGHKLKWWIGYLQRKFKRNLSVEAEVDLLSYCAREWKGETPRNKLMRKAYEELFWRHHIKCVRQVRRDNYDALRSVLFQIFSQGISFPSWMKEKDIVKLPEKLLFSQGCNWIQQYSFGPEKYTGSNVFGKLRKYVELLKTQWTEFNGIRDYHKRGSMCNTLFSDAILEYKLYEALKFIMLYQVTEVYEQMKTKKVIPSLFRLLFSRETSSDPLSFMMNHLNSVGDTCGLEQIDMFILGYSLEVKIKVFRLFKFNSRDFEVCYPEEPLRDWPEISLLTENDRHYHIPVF
Method in brief: as §1

OTUB1 = OTUB1 (UniProt Q96FW1)
Method in brief: as §1

OTUD4 = target: T4, OTUD4 (UniProt Q01804)
T4 sequence (whole entry): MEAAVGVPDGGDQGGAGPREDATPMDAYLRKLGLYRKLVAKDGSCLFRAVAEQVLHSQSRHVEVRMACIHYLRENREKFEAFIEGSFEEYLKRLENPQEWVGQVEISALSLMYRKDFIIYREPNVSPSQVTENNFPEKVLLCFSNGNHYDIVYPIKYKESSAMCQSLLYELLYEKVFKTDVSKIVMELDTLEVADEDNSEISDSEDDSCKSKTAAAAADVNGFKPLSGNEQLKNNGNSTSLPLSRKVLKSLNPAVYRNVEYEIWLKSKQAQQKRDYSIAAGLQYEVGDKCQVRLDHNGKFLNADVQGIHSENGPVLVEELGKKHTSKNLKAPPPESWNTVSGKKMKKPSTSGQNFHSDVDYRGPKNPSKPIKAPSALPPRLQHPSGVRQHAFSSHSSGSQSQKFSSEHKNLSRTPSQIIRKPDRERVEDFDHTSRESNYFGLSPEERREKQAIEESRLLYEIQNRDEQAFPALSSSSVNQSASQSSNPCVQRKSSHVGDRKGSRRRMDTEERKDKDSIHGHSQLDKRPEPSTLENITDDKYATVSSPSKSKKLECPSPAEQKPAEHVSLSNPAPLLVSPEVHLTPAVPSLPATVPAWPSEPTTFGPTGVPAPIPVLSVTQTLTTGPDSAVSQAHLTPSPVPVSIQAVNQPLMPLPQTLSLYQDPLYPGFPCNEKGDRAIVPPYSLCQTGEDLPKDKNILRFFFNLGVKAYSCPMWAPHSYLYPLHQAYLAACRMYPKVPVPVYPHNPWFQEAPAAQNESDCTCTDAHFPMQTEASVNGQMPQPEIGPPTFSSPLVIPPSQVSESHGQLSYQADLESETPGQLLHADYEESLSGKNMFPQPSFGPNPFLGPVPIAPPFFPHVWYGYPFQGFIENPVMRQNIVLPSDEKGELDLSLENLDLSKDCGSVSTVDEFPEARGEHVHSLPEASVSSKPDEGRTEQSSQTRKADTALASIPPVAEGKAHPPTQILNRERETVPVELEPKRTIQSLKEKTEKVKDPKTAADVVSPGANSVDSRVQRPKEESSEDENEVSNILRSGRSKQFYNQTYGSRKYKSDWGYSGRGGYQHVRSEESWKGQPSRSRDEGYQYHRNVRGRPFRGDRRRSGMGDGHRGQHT
Method in brief: as §1

OTUD5 = target: T5, OTUD5 (UniProt Q96G74)
T5 sequence (whole entry): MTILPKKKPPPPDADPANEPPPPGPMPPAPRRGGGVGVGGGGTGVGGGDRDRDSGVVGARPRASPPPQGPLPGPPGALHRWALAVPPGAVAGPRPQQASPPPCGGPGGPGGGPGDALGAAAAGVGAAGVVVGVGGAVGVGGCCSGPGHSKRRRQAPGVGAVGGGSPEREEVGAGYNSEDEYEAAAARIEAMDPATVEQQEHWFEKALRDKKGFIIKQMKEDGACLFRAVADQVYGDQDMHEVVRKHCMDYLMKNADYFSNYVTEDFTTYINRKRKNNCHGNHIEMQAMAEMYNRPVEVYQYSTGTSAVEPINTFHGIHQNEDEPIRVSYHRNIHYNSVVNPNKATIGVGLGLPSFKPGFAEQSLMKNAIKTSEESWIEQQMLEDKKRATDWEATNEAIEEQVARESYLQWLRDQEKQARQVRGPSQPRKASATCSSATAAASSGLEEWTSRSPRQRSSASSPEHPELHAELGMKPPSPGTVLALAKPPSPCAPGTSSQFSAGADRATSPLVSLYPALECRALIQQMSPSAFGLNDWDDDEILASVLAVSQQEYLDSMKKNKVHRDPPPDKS
Method in brief: as §1

Measured: log2 ratio of Biotin-Ahx-Ub-VS probe labelling

Sequence of EIF3H (O15372 whole entry): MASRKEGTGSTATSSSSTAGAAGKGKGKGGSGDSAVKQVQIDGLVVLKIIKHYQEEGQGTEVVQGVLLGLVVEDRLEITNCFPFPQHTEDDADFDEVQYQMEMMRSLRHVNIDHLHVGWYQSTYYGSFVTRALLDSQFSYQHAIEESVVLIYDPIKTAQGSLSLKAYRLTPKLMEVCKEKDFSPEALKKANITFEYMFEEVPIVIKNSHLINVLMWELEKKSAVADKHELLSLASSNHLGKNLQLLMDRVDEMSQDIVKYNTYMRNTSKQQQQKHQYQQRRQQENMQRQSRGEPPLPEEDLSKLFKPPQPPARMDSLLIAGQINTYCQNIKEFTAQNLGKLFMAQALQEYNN
Sequence of EIF3F (O00303 whole entry): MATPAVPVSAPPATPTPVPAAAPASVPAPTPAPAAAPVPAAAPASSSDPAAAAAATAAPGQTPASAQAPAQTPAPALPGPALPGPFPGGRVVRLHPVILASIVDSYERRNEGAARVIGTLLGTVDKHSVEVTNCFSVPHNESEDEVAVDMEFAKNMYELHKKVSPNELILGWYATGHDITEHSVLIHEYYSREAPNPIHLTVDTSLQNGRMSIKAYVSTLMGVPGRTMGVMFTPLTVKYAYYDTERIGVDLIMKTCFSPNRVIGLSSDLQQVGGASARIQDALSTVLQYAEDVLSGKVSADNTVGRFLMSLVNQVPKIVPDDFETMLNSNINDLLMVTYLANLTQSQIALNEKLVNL
Sequence of ATXN3 (P54252 whole entry): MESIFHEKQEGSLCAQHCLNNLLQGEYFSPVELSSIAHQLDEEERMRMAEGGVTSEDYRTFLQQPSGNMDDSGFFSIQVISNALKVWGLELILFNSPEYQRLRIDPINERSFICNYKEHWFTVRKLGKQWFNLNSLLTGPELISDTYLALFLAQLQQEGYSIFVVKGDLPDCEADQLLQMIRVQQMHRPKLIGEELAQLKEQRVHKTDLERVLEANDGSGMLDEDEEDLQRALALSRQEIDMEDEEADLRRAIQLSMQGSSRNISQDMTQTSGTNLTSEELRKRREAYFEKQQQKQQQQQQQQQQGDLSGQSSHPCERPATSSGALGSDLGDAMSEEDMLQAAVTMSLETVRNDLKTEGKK
Sequence of OTUB1 (Q96FW1 whole entry): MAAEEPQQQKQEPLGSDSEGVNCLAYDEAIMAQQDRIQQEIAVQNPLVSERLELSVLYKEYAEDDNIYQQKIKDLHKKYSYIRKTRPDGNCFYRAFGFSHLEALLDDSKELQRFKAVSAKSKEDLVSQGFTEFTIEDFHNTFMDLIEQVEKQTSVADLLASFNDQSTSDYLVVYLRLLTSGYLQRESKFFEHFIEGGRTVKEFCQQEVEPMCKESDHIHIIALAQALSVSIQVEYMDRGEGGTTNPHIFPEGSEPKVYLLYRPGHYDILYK

CS(=O)(=O)N1CCCN(C(=O)CCl)CC1
inactive: ALG13 -0.306 | ATXN3 -0.428 | BAP1 -0.451 | EIF3F -0.0174 | EIF3H 0.332 | FAM105A -0.12 | OTUB1 -0.478 | OTUD4 -0.3 | OTUD5 -0.335
